Article PMC5540273 (PLoS ONE, 2017)

Columns and labels:
Details in all cases: concentration: 1 μM,replicates: in singlicate; n = 1
PIK3C2G = tested on: PIK3C2G
PIK3CA = tested on: PIK3CA
PIK3CB = tested on: PIK3CB
PIK3CD = tested on: PIK3CD
PIK3CG = tested on: PIK3CG
PIK4CB = tested on: T1, PIK4CB
T1 construct: gene PI4KB

PIKFYVE = tested on: PIKFYVE
PIM1 = tested on: PIM1
PIM2 = tested on: PIM2
PIM3 = tested on: PIM3
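Further: KINOMEscan kinase panel screen.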

Compound | %Inh (PIK3C2G) [%] | %Inh (PIK3CA) [%] | %Inh (PIK3CB) [%] | %Inh (PIK3CD) [%] | %Inh (PIK3CG) [%] | %Inh (PIK4CB) [%] | %Inh (PIKFYVE) [%] | %Inh (PIM1) [%] | %Inh (PIM2) [%] | %Inh (PIM3) [%]
Cn1ccc2ncnc(Oc3ccc(NC(=O)Nc4cnn(C(C)(C)C)c4)c(Cl)c3)c21 | 8 | 10 | 0 | 14 | 7 | 0 | 0 | 0 | 7 | 0
O=C(NCC1CC1)c1ccc(-c2cc(C(=O)NC3CC3)ccc2F)cc1 [GW810445] | 0 | 0 | 0 | 0 | 0 | 0 | 6 | 9 | 0 | 0
Cn1ccc2ncnc(Oc3ccc(NC(=O)Nc4ccnc(C(F)(F)F)c4)c(Cl)c3)c21 | 13 | 0 | 0 | 0 | 0 | 0 | 7 | 5 | 3 | 0
O=C(Nc1cccc(C(F)(F)F)c1)c1cccc(Oc2ccc3nccn3n2)c1 | 13 | 98.1 | 0 | 17 | 94.2 | 39 | 0 | 0 | 7 | 0
O=c1[nH]cc(-c2ccc(O)cc2)c2sc(-c3ccncc3)cc12 [GSK1033723] | 20 | 0 | 13 | 39 | 7 | 0 | 0 | 0 | 13 | 0
CN1CCN(CCCNc2nccc(-c3c(-c4ccc(F)cc4)nn4cc(C(N)=O)ccc34)n2)CC1 [GW622475] | 0 | 0 | 0 | 0 | 0 | 0 | 94.2 | 25 | 0 | 8
C[C@@H]1CNc2c(sc3ccc4nc(-c5ccc(O)cc5)ccc4c23)C(=O)N1 | 28 | 5 | 34 | 39 | 11 | 0 | 18 | 37 | 93.7 | 72
COc1cccc(CNC(=O)NC2CCN(c3ccnc(Nc4cc(OC)c(OC)c(OC)c4)n3)C2)c1 (stereo not shown) [GSK1379765] | 0 | 0 | 83 | 35 | 0 | 67 | 0 | 0 | 0 | 0
CN(c1ccc2c(c1)nc(NCc1ccc(F)cc1)n2C)c1ccnc(Nc2ccc(CS(C)(=O)=O)cc2)n1.Cl [GW813244] | 0 | 27 | 0 | 0 | 0 | 0 | 0 | 18 | 49 | 15
COC(=O)c1cccc(NC(=O)NC2CCN(c3ccnc(NCc4ccc(F)cc4)n3)CC2)c1 [GSK1379860] | 0 | 0 | 0 | 61 | 0 | 0 | 57 | 0 | 0 | 0
COc1cccc(C2=C(Nc3cccc(Cl)c3)C(=O)NC2=O)c1 [SB-341556] | 0 | 1 | 0 | 0 | 0 | 10 | 0 | 9 | 0 | 0
COc1cccc(OC)c1C(=O)Nc1cccc(-c2nn3ccccc3c2-c2ccnc(Nc3cccc(F)c3)n2)c1 [GSK361065] | 24 | 0 | 0 | 1 | 0 | 0 | 42 | 10 | 0 | 13
CCCC(=O)Nc1n[nH]c2ncccc12 [SB-601436] | 0 | 0 | 0 | 0 | 7 | 12 | 0 | 0 | 0 | 0
C[C@@H](Oc1cc(-n2cnc3cc(-c4ccncc4)ccc32)sc1C(N)=O)c1ccccc1Cl [GSK479719] | 0 | 0 | 0 | 0 | 0 | 0 | 27 | 0 | 0 | 0
CCOC(=O)N1CCC(n2cnc(-c3ccc(F)cc3)c2-c2ccnc(N)n2)CC1 [SB-219952] | 69 | 15 | 0 | 16 | 64 | 59 | 37 | 9 | 0 | 1
O=C(Nc1ccc(Oc2ccc3nc(NC(=O)C4CC4)cn3n2)c(F)c1)c1cccn(-c2ccccc2)c1=O | 0 | 0 | 0 | 0 | 0 | 0 | 4 | 5 | 8 | 0
Cl.c1ccc(Oc2ccc(Nc3ccnc4cc(-c5ccc(CN6CCNCC6)o5)ccc34)cc2)nc1 [GW567142] | 0 | 0 | 0 | 0 | 10 | 0 | 0 | 0 | 0 | 2

Compound | %Inh (PIK3C2G) [%] | %Inh (PIK3CA) [%] | %Inh (PIK3CB) [%] | %Inh (PIK3CD) [%] | %Inh (PIK3CG) [%] | %Inh (PIK4CB) [%] | %Inh (PIKFYVE) [%] | %Inh (PIM1) [%] | %Inh (PIM2) [%] | %Inh (PIM3) [%]
Cc1ccn2nc(-c3ccc(F)cc3)c(-c3ccncc3)c2c1.Cl [GW457859] | 20 | 0 | 0 | 1 | 1 | 0 | 54 | 16 | 0 | 0
CS(=O)(=O)c1cccc(CNc2nc(Nc3ccc4c(c3)[C@@H]3C[C@@H]4CNC3=O)ncc2C(F)(F)F)c1 | 0 | 0 | 0 | 0 | 0 | 0 | 24 | 0 | 0 | 0
COc1cc2nccc(Nc3ccc(Oc4ccccc4)cc3)c2cc1OC.Cl [GI261656] | 0 | 0 | 0 | 0 | 0 | 0 | 5 | 0 | 0 | 0
Cn1ccc2ncnc(Oc3ccc(NC(=O)Nc4cncc(C(F)(F)F)c4)c(Cl)c3)c21 | 0 | 0 | 0 | 0 | 0 | 0 | 0 | 3 | 1 | 0
Cc1ccc(CC(=O)N2CCc3cc(-c4cn(C)c5ncnc(N)c45)ccc32)cc1 [GSK2634758] | 4 | 0 | 0 | 36 | 0 | 0 | 1 | 0 | 0 | 0
CSc1nccc(-c2c(-c3ccc(F)cc3)ncn2CCCN2CCOCC2)n1.Cl [SB-217146] | 0 | 17 | 0 | 0 | 0 | 5 | 14 | 35 | 0 | 9
Cn1ccc2ncnc(Oc3ccc(NC(=O)Nc4cccc(C(F)(F)F)c4)c(Cl)c3)c21 | 5 | 0 | 19 | 0 | 0 | 0 | 29 | 12 | 1 | 15
Cc1ccc(Nc2ccnc(Nc3ccc4c(c3)CS(=O)(=O)C4)n2)cc1O.Cl [GW579362] | 42 | 2 | 0 | 0 | 31 | 67 | 0 | 29 | 0 | 5
Cl.Cl.NC[C@H](CC1CCCCC1)NC(=O)c1ccc(-c2ccnc3[nH]ccc23)s1 [GSK1581428] | 0 | 0 | 0 | 0 | 0 | 0 | 0 | 0 | 0 | 0
CC(=O)Nc1ccc(-c2cc3ncnc(SCC(=O)O)c3s2)cc1 | 0 | 0 | 26 | 5 | 1 | 0 | 38 | 10 | 48 | 22
C[C@@H]1CCN(C(=O)N2CCCC2)C[C@@H]1N(C)c1ncnc2[nH]ccc12 | 0 | 2 | 26 | 2 | 14 | 7 | 3 | 0 | 0 | 0
CCn1c(-c2nonc2N)nc2cncc(Br)c21 [SB-738004] | 12 | 0 | 21 | 34 | 11 | 5 | 39 | 89 | 0 | 62
CNC(=O)c1ccccc1Nc1nc(Nc2cccc(CS(C)(=O)=O)c2)ncc1C.O=CO [GSK1520489] | 0 | 0 | 0 | 0 | 20 | 12 | 0 | 18 | 0 | 0
Cc1cccc(-c2nc(Nc3ccncc3)c3sccc3n2)n1 [GW869641] | 40 | 33 | 28 | 46 | 23 | 31 | 86 | 27 | 3 | 13
CC(=O)c1c(-c2ccncc2)[nH]c(-c2ccncc2)c1C [GW493036] | 0 | 0 | 0 | 38 | 0 | 0 | 26 | 11 | 0 | 9
CN(c1ccccc1CNc1nc(Nc2ccc3c(c2)CC(=O)N3)ncc1C(F)(F)F)S(C)(=O)=O | 0 | 0 | 0 | 0 | 0 | 0 | 38 | 0 | 0 | 0
CS(=O)c1ccc(-c2coc3ccc(-c4n[nH]c(=O)o4)cc23)cc1 (stereo not shown) | 49 | 46 | 41 | 35 | 78 | 43 | 64 | 87 | 82 | 84
